These results are taken from PubChem BioAssay AID504332 (National Center for Advancing Translational Sciences (NCATS), 2011).

Among all 350,000 compounds or so, about 31,000 (8.9%) were called active. About 15% were inconclusive and are not listed. The entries come from a sample that favours actives as a whole. Entries that show only a call come without a potency. Unmarked numbers belong to inactive results. Calls follow the shape of the dose curve; as a rule, active = well fitted inhibition curve with a large enough effect; inconclusive = small, poorly fitted or top-dose-only effect; inactive = no such curve, though single readings can be large or run the other way.
Potency is read from the fitted curve at half-maximal effect.

The target in the experiment is Histone-lysine N-methyltransferase EHMT2 (Homo sapiens) (UniProt Q96KQ7). Kind of experiment: qHTS Assay for Inhibitors of Histone Lysine Methyltransferase G9a. Also: nearly all actives have a fitted effect of over 75% in size. Conditions: G9a H3K9 monomethylation, AlphaScreen, 2 h; series mostly up to 59 µM. In a few lines: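 Methyltransferase reactions run at room temperature for 2 h (20 nM enzyme, 500 nM biotin-H3K9 peptide, 20 uM SAM) after a 15 min compound preincubation; product detected by AlphaScreen beads and anti-H3K9me1 antibody.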
Histone-lysine N-methyltransferase EHMT2 (Homo sapiens), sequence (Q96KQ7 913-1193 limits assumed): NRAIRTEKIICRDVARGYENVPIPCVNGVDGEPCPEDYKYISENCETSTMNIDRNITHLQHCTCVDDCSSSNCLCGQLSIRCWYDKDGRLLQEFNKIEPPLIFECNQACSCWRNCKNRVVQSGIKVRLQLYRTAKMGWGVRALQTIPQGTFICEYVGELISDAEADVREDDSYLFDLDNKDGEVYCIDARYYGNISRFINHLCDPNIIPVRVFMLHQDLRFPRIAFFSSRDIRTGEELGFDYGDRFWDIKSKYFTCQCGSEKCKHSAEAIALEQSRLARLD
For orientation: Quantitative high-throughput screening tests each substance at several concentrations.
Regarding `CC(=O)Nc1ccc(/C=C/C(=O)c2ccccc2)cc1`, the activity, negative = inhibition was -1.87% [at 2.33 µM].
For `Clc1ccc(C[n+]2cc(-c3ccccc3)n3c2CCC3)cc1`, the Potency entry is “inactive”.
On to `Nc1nc(SCc2cccc(Br)c2)n[nH]1`, for which the Potency is 31.6 µM (active).
Same read-out and setting: then `CCOc1ccccc1C(=O)NC1(C(F)(F)F)NC(=O)N(CCc2ccc(OC)c(OC)c2)C1=O` (configuration not stated), with “inactive”.
`COc1ccc(S(=O)(=O)c2c(Nc3ccc(C)cc3)sc(C(=O)c3ccc(C)cc3)c2N)cc1`: the Potency result was “inactive”.
Still for that read-out and setting: then `O=c1cc(N2CCN(Cc3ccccc3)CC2)c(-c2ccccc2)n[nH]1`, with “inactive”.
Take `Cc1ccc(Cc2nnc(SCC(=O)Nc3ccc(C)cc3C)[nH]c2=O)cc1`: the Potency entry was “inactive”.
On the same count and under the same terms, next, `CC(C)(Oc1ccc(Cl)cc1)C(=O)OCC(=O)NCCc1ccc(S(N)(=O)=O)cc1`: “inactive”.
With `COC(=O)c1c(NC(=O)c2ccc(Cl)c(Cl)c2)sc2c1CCCC2`, the Potency entry was “inactive”.
As for `COc1ccc(CNC(=O)C(Cc2ccccc2)n2cccc2)cc1` (configuration not stated), the activity, negative = inhibition was -36.8% [at 102 µM].
Take `CSc1ccc(S(=O)(=O)NCc2ccc(Cl)cc2)cc1`: the activity, negative = inhibition was 15.9% [at 12.7 µM].
Same read-out and setting: next, `Cc1cccc(CSc2nnc(NC(=O)CSc3nnc(C)s3)s2)c1`: 15.2% [at 102 µM].
For the molecule `CCCCN1CC(c2nc3ccccc3n2CCCCOc2ccc(C)cc2C)CC1=O` (configuration not stated), the Potency entry is “inactive”.
The same measure, in the same setting: next, `O=C1NN(c2ccccc2)C(=O)/C1=C/c1ccc(-c2cccc(C(=O)O)c2)o1`: 39.8 µM (active); `c1ccc(C(c2ccccc2)N2CCN(Cc3nnnn3C3CCCCC3)CC2)cc1`: “inactive”.
Still for that read-out and setting: next, `CCCOC(=O)Nc1sc2c(c1C(=O)OCC)CCC2`: “inactive”; `COc1ccc2[nH]cc(/C=C(/C#N)S(=O)(=O)c3ccccc3)c2c1`: “inactive”; `O=C(N/N=C/c1ccc([N+](=O)[O-])cc1)c1c[nH]c2ccccc12`: “inactive”.
Same read-out and setting: next, `Oc1ccccc1N1CCN(C(=S)NCc2ccccc2)CC1`: 31.6 µM (active).
Turning to `CCOc1cc(/C=N/NC(=O)c2cccc(S(=O)(=O)N3CCOCC3)c2)ccc1OCC(=O)N(C)C`, the activity, negative = inhibition is -7.27% [at 102 µM].
Take `Cc1ccc(NC(=O)CSc2nnc3[nH]c(=O)cc(C)n23)cc1Cl`: the Potency result was “inactive”.
With `COc1ccc2cc(C3=CC(=O)C[C@H](c4ccc5c(c4)OCO5)C3)ccc2c1`, the activity, negative = inhibition was 7.57% [at 0.501 µM].
As for `CS(=O)(=O)N1CCc2nc(-c3ccccc3)sc2C1`, the Potency result was “inactive”.
For `Cc1ccccc1-c1cc(C(=O)NCC2CC2)n(CC2CC(c3cccnc3)=NO2)n1` (configuration not stated), the activity, negative = inhibition was -3.05% [at 0.501 µM].
Regarding `Cc1ccc(NN=C2C(=O)OC(C)(C)OC2=O)c(C)c1`, the activity, negative = inhibition is -26.1% [at 102 µM].
The same measure, in the same setting: then `COc1ccc2oc(C(=O)NCc3ccco3)c(C)c2c1`, with -3.78% [at 102 µM].
As for `CCN(CC(=O)Nc1ccc(NC(C)=O)cc1)C(=O)C1CC(=O)N(Cc2ccc(C)cc2)C1` (configuration not stated), the activity, negative = inhibition is -0.244% [at 0.501 µM].
On to `COc1ccc(/C=C/C(=O)N2CCCC2)cc1OC`, for which the activity, negative = inhibition was 47.4% [at 102 µM].
On to `CCCCN(C(=O)CSCC(=O)Nc1ccc(OC)cc1)c1c(N)n(CCC)c(=O)[nH]c1=O`, for which the activity, negative = inhibition was 19.8% [at 2.33 µM].
Consider `COc1ccccc1N1CCN(CC(=O)NC(=O)NCc2ccco2)CC1`, for which the activity, negative = inhibition is 6.46% [at 102 µM].
In the case of `COC(=O)C1=C(c2ccccc2)c2ccccc2S(=O)(=O)N1CC(=O)Nc1ccccc1C(F)(F)F`, the Potency entry was “inactive”.
On to `Cc1ccc(-n2ncc3c2CC(C)(C)CC3NC(=O)CCc2cnn(C)c2)cc1` (configuration not stated), for which the activity, negative = inhibition is 12.4% [at 102 µM].
On to `CC1CN(C(=O)c2ccccc2NS(=O)(=O)c2cccc([N+](=O)[O-])c2)CC(C)O1` (configuration not stated), for which the Potency result is “inactive”.
For `CCOCCCNC(=O)C(NC(=O)CNC(=O)c1ccccc1)c1ccc(OC)cc1` (configuration not stated), the Potency is 15.8 µM (active).
The same measure, in the same setting: next, `CCSc1nsc(NC(=O)Nc2ccccc2OC)n1`: “inactive”.
As for `CN1C(=O)C2(OCCCO2)c2cc(Cl)ccc21`, the Potency result was “inactive”.
Still for that read-out and setting: then `Cc1ccc(CSCC(=O)N(C)CC(=O)Nc2ccc(C)cc2)cc1`, with “inactive”; and `COc1ccc(OC)c2[nH]c(=O)c(CCNC(=O)C(=O)c3c[nH]c4ccccc34)cc12`, with 50.1 µM (active).
Turning to `CCOc1cc(/C=N/NC(=O)c2cc(-c3ccccc3)nc3ccccc23)ccc1O`, the activity, negative = inhibition was -41.1% [at 102 µM].
For the molecule `COc1cccc(Cn2cnc3c([N+](=O)[O-])c(C)c(C)cc32)c1`, the Potency entry was “inactive”.
On the same count and under the same terms, then `CC(C)Cn1c(N)c(C(=O)NCc2cccs2)c2nc3ccccc3nc21`, with “inactive”; and `CC(C)CCN1NC2(CCC(C)CC2)NC1=S` (configuration not stated), with 11.2 µM (active); and `Cc1ccc(Nc2nc(N3CCOCC3)nc(N3CCOCC3)n2)cc1Cl`, with “inactive”.
Still for that read-out and setting: then `O=C(CCc1nnc2ccc(NCc3ccco3)nn12)Nc1cc(F)ccc1F`, with “inactive”.
`O=C(Oc1ccccc1C(=S)N1CCCCC1)c1cc([N+](=O)[O-])cc([N+](=O)[O-])c1`: the Potency was 3.55 µM (active).
Still for that read-out and setting: next, `Cc1cccc(C)c1NC(=O)CNC(=O)c1c(C)nn(-c2ccccc2)c1C`: “inactive”; `COc1ccc(C)cc1S(=O)(=O)Nc1cc2c3c(c1)CCC(=O)N3CCC2`: “inactive”.
On the same count and under the same terms, then `CCn1cc(CCC(=O)NCc2ccc(F)cc2)c2ccccc21`, with “inactive”; and `O=C(c1ccc(F)cc1)N1CCC(C(=O)N2CCN(S(=O)(=O)c3ccccc3Br)CC2)CC1`, with “inactive”; and `CCN(CC)C(=O)CSc1nc2ccsc2c(=O)n1Cc1ccccc1Cl`, with “inactive”.
Consider `O=c1cc(-c2ccccc2)[nH]c2cc(F)ccc12`, for which the Potency entry is “inactive”.
`Cc1c(C(=O)OCC(=O)N2CCCC2=O)oc2ccccc12`: the Potency result was “inactive”.
Take `CCCCn1c(N)c(N(Cc2ccccc2OC)C(=O)COc2cc(C)ccc2Cl)c(=O)[nH]c1=O`: the Potency result is “inactive”.
Same read-out and setting: then `Cn1nccc1/C=N\NC(=O)c1ccc(Cl)cc1`, with “inactive”.
On to `CCOC(=O)C1CCCN(CC(=O)Nc2cc(C)c3c(=O)oc4ccccc4c3n2)C1` (configuration not stated), for which the Potency entry is “inactive”.
The same measure, in the same setting: next, `CC(C)C[C@H](NC(=O)C1CC(=O)N(c2ccc3c(c2)OCCO3)C1)C(=O)NC1CCCC1` (some centres not stated): “inactive”; `COc1cc2ccccc2cc1C(=O)Nc1ccc(N2CCOCC2)cc1`: “inactive”; `COc1ccc(C23NCCN2C(=O)c2ccccc23)cc1` (configuration not stated): “inactive”.
Same read-out and setting: then `O=C(Nc1ccccc1C(=O)N1CCCCC1)c1ccco1`, with “inactive”; and `CNC(=S)NNC(=O)c1oc2nc(-c3ccccc3)cc(-c3ccco3)c2c1N`, with 10 µM (active).
With `CC1CCCC(C)N1C(=O)CN1CCN(c2nc(-c3ccc(F)cc3)cs2)CC1` (configuration not stated), the Potency result was “inactive”.
As to `OCC[C@H]1C[C@H](O)[C@@H](O)[C@]2(Cc3ccccc3CO2)O1`, the activity, negative = inhibition was 12.3% [at 2.33 µM].
On to `CN(CC(=O)Nc1cccc(F)c1)C(=O)C1=COCCO1`, for which the Potency result was “inactive”.
Same read-out and setting: then `Cc1sc2c(c1C)c(=O)n(-c1ccccc1)c(=O)n2CC(=O)NCC1CCCO1` (configuration not stated), with “inactive”; and `O=C(O)CCCn1cc(NC(=O)COc2cccc(Cl)c2)cn1`, with “inactive”; and `Cn1c(=O)c2c(nc(SCC(=O)Nc3ccc(F)cc3)n2Cc2ccccc2)n(C)c1=O`, with “inactive”.
In the case of `Cc1csc(NC(=O)CSc2ccc(-c3ccc(F)cc3)nn2)n1`, the activity, negative = inhibition is -4.33% [at 102 µM].
Same read-out and setting: next, `Cc1ccc(C(=O)NNC(=O)c2ccc3c(c2)OCCO3)cc1`: 8.51% [at 2.33 µM].
For `Cc1cc(OC(C)C(=O)NC2CC(C)(C)NC(C)(C)C2)c2c(C)cc(=O)oc2c1` (configuration not stated), the activity, negative = inhibition is 15.6% [at 102 µM].
`CCN(/N=C/c1ccccc1)c1cc(=O)n(C)c(=O)[nH]1`: the Potency result was “inactive”.
On the same count and under the same terms, then `COc1cc2c(cc1OC)C(c1ccc(C)o1)CC(=O)N2` (configuration not stated), with 20 µM (active).
On the same count and under the same terms, next, `COCc1nnc(NC(=O)c2ccc3c(c2)OCO3)s1`: “inactive”; `O=P(O)(CP(=O)(c1ccccc1)c1ccccc1)c1ccccc1O`: 50.1 µM (active).
In the case of `CCC(=O)Nc1cccc(C(=O)OCc2cc(=O)n3nc(CC)sc3n2)c1`, the activity, negative = inhibition was -1.91% [at 12.7 µM].
As to `O=C(COC(=O)c1cccs1)NCc1cccs1`, the Potency entry was “inactive”.
Regarding `CCCCC(CC)CNC(=O)C(=O)C1C(=O)Nc2ccccc21` (configuration not stated), the Potency was 44.7 µM (active).
Take `O=C(CSc1nnc(-c2cccs2)n1-c1ccccc1)NCc1ccco1`: the activity, negative = inhibition was -5.59% [at 12.7 µM].
On to `CCC(=O)N1c2ccccc2CC1C(=O)N1CCN(c2cccc(OC)c2)CC1` (configuration not stated), for which the Potency entry is “inactive”.
Take `CC(C)C(C)(C#N)NC(=O)CSc1nc2scc(-c3ccccc3)c2c(=O)[nH]1` (configuration not stated): the Potency was 28.2 µM (active).
The same measure, in the same setting: next, `CCc1nc(C)cn1S(=O)(=O)c1cc(OC)c(C)cc1C`: 44.7 µM (active); `COc1cc(OC)c(C(=O)Nc2ccccc2-c2ccccc2)cc1OC`: “inactive”.
In the case of `Cc1cccc(N2CCN(C(=O)c3oc(=O)c4ccccc4c3-c3ccccc3)CC2)c1C`, the Potency result is “inactive”.
For the molecule `Cc1ccc(NC(=S)Nc2ccc(F)cc2)cc1`, the Potency result is “inactive”.
With `Cn1c(C(=O)N2CCCC(C(=O)NCc3ccccc3)C2)cc2sccc21` (configuration not stated), the Potency result is “inactive”.
The same measure, in the same setting: then `Cc1c(CCNC(=O)c2ccc(C(F)(F)F)cc2)sc2nc(-c3ccc(F)cc3)nn12`, with “inactive”; and `Cc1ccc(Cn2c(C)c3cnn(CC(=O)NCc4ccccc4)c(=O)c3c2C)cc1`, with “inactive”; and `COc1ccc(OCC(=O)N2CCN(C(=O)COc3ccccc3)CC2)cc1`, with “inactive”.
Same read-out and setting: then `COc1cccc(Cn2c(SCc3ccc(C(=O)N4CCC(C)CC4)cc3)nc3ccncc32)c1`, with 1.78 µM (active); and `Cc1nn(C)c2c1c(C(F)(F)F)cc(=O)n2C(C)C(=O)NCc1ccc(Cl)cc1` (configuration not stated), with “inactive”.
Still for that read-out and setting: next, `CCCCC(CC)CNC(=O)CCCCn1c(=O)[nH]c2ccsc2c1=O` (configuration not stated): “inactive”; `Nc1ccc(Nc2ccccc2)cc1`: 4.47 µM (active); `CCn1c(SCC(=O)NNC(=O)c2ccc(OC)cc2)nnc1C(C)C`: “inactive”.
